Assay [1] can be described thus: binders of probe aFSTL3 on microarray, primary screen, stem cell growth factor project, biochemical, small-molecule microarray, fluorescence 635/667 (AID 1064).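 Also: measures binding of the biotinylated anti-FSTL3 antibody to printed compounds.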 The note with it: higher = more signal.
Assay [2] in a line: binders from COS7 lysate, DM2A8 probe, primary screen, torsin A project, cell lysate, small-molecule microarray, fluorescence 635/667 (AID 1065). The note with it: higher = more signal, COS7 lysate expressing mutant human TOR1A.
Assay [3] in a line: binders of probe aFGF2 on microarray, primary screen, stem cell growth factor project, biochemical, small-molecule microarray, fluorescence 635/667 (AID 1067).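 Also: measures binding of biotinylated aFGF2 protein to printed compounds on slides; z-score merges feature fluorescence and signal-to-noise across triplicate slides.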 The note with it: higher = more signal.
Assay [4] is described as follows: binders of probe aFGF10 on microarray, primary screen, stem cell growth factor project, biochemical, small-molecule microarray, fluorescence 635/667 (AID 1071).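 Also: score merges 667 nm spot intensity and signal to noise from triplicate slides.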 To be noted: higher = more signal.
Assay [5] deals with Neurogenic locus notch homolog protein 2 (Homo sapiens) (UniProt Q04721). In words: Notch2 binders on small-molecule microarrays, primary screen, biochemical, small-molecule microarray, 635 nm fluorescence, stem cell growth factors (AID 1073). The note with it: Notch2 binding, higher = more signal.
The target of assay [6] is Pro-neuregulin-1, membrane-bound isoform (Homo sapiens) (UniProt Q02297). Put plainly: NRG1 binders on small-molecule microarrays, primary screen, psychiatric disease protein project, biochemical, small-molecule microarray, fluorescence 635/667 (AID 1075).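 Also: score combines 667 nm spot fluorescence with signal to noise.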 The note with it: NRG1 binding, 635 nm fluorescence, higher = more signal.
In assay [7] the test system is Neuregulin-1 EGF-like domain. Put plainly: binders of neuregulin-1 EGF-like domain, primary screen, biochemical, small-molecule microarray, 635 nm fluorescence (AID 1081).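 Also: binding of the protein to compounds printed on small-molecule microarray slides.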 The note with it: small-molecule microarray binding, higher = more signal.
A short description of assay [8]: FRG1 promoter luciferase signal modulators, primary screen, FRG1 inhibition for FSHD, cell-based, C2C12 myotubes, firefly/Renilla luciferase, luminescence (AID 1084). The note with it: higher = more signal, called active from +8 up or from −8 down.
Assay [9] in a line: binders of probe aFST on microarray, primary screen, stem cell growth factor project, biochemical, small-molecule microarray, fluorescence 635/667 (AID 1086).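 Also: score merges 667 nm fluorescence with signal-to-noise of each printed compound spot.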 To be noted: higher = more signal.
A short description of assay [10]: binders of probe aHhip on microarray, primary screen, stem cell growth factor project, biochemical, small-molecule microarray, fluorescence 635/667 (AID 1087).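 Also: score merges spot fluorescence at 667nm with spot signal to noise ratio.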 To be noted: higher = more signal.

Calls of active or inactive are those of the source.

Chain of Pro-neuregulin-1, membrane-bound isoform (Homo sapiens) (Q02297 whole entry, looked up, the tested form may be a part, canonical isoform): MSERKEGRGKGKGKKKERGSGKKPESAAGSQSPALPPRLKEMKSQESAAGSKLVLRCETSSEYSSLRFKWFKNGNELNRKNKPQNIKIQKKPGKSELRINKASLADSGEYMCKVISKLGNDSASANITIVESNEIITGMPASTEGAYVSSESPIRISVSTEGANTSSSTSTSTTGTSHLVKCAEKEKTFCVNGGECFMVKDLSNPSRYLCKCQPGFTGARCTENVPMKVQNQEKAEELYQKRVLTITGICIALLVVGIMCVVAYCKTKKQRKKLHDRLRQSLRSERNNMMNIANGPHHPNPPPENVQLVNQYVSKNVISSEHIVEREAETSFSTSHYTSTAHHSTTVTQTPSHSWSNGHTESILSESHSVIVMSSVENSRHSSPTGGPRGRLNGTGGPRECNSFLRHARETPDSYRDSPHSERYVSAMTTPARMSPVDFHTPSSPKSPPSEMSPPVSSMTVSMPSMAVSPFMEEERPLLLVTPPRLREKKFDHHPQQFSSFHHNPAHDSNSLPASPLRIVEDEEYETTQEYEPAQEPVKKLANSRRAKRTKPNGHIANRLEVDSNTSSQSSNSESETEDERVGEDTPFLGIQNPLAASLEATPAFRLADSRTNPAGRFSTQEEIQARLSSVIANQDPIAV
Chain of Neurogenic locus notch homolog protein 2 (Homo sapiens) (Q04721 whole entry, looked up, canonical isoform): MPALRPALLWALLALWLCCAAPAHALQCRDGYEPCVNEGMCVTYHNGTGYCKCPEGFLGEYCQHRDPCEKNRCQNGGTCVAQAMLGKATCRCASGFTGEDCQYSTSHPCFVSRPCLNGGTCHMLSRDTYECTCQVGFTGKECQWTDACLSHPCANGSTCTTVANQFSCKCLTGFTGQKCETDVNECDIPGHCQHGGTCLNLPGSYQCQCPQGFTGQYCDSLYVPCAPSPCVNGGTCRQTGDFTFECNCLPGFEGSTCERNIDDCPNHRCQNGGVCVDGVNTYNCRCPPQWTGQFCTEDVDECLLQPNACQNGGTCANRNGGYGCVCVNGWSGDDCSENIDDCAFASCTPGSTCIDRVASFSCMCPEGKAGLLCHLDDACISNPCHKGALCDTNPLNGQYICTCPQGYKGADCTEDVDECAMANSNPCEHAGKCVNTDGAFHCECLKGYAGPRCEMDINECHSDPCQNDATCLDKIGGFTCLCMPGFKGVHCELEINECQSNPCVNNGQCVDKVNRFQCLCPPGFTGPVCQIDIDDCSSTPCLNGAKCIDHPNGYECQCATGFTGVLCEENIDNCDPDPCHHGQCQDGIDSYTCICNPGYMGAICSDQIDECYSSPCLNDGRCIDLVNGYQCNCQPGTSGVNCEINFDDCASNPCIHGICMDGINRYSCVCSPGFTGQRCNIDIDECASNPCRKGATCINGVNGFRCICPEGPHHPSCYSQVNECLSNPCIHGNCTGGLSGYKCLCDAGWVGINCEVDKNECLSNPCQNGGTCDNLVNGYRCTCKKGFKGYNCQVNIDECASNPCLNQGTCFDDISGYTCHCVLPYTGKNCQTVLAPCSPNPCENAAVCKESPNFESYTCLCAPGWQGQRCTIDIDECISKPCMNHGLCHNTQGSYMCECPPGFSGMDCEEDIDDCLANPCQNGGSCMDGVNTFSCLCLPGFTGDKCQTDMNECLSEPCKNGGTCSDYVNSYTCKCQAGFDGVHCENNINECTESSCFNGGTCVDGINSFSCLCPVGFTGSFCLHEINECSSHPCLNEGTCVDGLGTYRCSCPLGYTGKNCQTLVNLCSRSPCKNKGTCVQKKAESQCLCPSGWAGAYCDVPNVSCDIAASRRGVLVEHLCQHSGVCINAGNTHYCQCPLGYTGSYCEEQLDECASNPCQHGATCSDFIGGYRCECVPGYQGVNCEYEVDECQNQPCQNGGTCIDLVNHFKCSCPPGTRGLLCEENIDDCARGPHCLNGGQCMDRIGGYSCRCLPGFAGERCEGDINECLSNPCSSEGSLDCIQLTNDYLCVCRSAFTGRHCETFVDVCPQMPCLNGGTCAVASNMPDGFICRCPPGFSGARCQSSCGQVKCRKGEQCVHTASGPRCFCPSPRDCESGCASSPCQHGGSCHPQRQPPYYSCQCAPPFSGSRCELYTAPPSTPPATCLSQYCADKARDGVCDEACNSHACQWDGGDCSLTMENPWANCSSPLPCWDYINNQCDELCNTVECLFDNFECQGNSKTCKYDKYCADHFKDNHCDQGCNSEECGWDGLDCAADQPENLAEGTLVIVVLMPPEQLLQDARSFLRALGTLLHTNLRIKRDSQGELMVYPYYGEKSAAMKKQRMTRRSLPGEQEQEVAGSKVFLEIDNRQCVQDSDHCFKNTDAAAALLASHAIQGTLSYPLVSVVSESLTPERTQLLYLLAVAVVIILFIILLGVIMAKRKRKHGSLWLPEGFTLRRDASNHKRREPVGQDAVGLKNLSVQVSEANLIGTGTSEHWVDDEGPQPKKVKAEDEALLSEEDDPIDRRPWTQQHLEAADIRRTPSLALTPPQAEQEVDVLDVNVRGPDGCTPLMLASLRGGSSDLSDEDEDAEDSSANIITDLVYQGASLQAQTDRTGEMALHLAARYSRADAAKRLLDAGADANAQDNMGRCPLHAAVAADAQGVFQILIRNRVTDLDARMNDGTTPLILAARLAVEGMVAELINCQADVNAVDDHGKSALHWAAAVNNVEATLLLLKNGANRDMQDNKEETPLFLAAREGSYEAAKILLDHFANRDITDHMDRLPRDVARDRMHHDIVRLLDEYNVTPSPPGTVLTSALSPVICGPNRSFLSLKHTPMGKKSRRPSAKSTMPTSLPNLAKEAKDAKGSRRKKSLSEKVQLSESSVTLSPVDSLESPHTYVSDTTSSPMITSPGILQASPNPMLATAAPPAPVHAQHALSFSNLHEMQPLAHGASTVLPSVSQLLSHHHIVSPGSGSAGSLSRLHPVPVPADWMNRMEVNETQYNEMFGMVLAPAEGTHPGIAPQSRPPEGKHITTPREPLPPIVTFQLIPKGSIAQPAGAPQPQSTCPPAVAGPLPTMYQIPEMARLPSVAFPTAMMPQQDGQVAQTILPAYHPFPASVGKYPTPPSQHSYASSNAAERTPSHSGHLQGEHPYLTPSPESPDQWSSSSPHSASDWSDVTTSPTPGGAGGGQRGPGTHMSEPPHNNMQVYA

For the compound `COCCOC(=O)N1C(=O)[C@@]2(c3cc(C#CC4=CCCCC4)ccc31)[C@H](c1ccccc1OCCO)N1[C@H](c3ccccc3)[C@H](c3ccccc3)OC(=O)[C@H]1[C@@H]2C(=O)N1CCN(c2ncccn2)CC1`, the composite z-score in [1] was -0.463; in assay [2], 0.434; in assay [3] it was -0.0536; in [4], 0.538; in [5], 1.07; in assay [6], 0.373. Moreover, the composite z-score in assay [7] was 1.13; in assay [9] it was 0.469; in assay [10], -0.321. Moreover, in assay [8], the z-score is -0.624 (inactive).
For the compound `CC(C)[Si](C#CCCCC#N)(O[C@H](c1ccccc1)c1cn(Cc2ccccc2)nn1)C(C)C`, the composite z-score in assay [1] is -0.281; in assay [2] it was 0.704; in assay [3] it was -0.0728; in assay [4], 0.335; in assay [5] it was 0.879; in [6] it was 0.048. The composite z-score in [7] is 1.13; in [9], 0.775; in [10] it was 0.095. For the same compound, the z-score in assay [8] is -2.06 (inactive).
Take `COc1ccc(C(=O)Nc2ccc(CN3C(=O)[C@]4(O[C@H](CC(=O)N5Cc6ccccc6C[C@H]5CO)[C@@H]([Si](C)(C)c5ccc(OC)cc5)[C@@H]4C)c4ccccc43)cc2)cc1`: the composite z-score in assay [1] was -0.402; in assay [2], 0.716; in assay [3], -0.0785; in [4] it was 0.357; in assay [5] it was 0.397; in [6], 1.48. Further, the composite z-score in assay [7] is 0.95; in [9], 0.0491; in [10], -0.0618. The z-score in assay [8] was -1.89 (inactive).
For `C=CCNC(=O)[C@@H]1[C@H]2C(=O)O[C@H](c3ccccc3)[C@H](c3ccccc3)N2[C@H](c2ccccc2OCCO)[C@@]12C(=O)Nc1ccc(C#CCCO)cc12`, the composite z-score was -0.501 in [1]; 0.143 in assay [2]; 0.0013 in assay [3]; 0.0379 in assay [4]; 0.611 in assay [5]; 0.99 in [6]. The composite z-score in assay [7] is 1.19; in assay [9], 0.954; in assay [10], 0.154. Further, the z-score in [8] was -0.452 (inactive).
As for `COc1ccccc1CN1C(=O)c2ccccc2[C@](Cc2ccccc2I)(C(=O)O)[C@@H]1c1ccc(CO)cc1`, the composite z-score is -0.689 in assay [1]; 0.387 in assay [2]; 0.0043 in [3]; 1.01 in assay [4]; 1.51 in [5]; 1.36 in assay [6]. For the same compound, the values for the composite z-score in assay [7], in [9] and in assay [10] were 1.27, -0.262 and 0.305, respectively. In [8], the z-score was -1.49 (inactive).
For `COc1ccc([Si](C)(C)[C@@H]2[C@@H](CCO)O[C@]3(C(=O)N(Cc4ccccc4)c4ccc(N5CCOC5=O)cc43)[C@H]2C)cc1`, the composite z-score in assay [1] was -0.142; in assay [2] it was 0.682; in assay [3] it was -0.0346; in [4], 0.65; in [5] it was 0.545; in assay [6] it was 0.69. The figures for the composite z-score in [7], in assay [9] and in assay [10] were 0.951, 0.152 and -0.226, respectively. Moreover, the z-score in assay [8] is -4.48 (inactive).
In the case of `O=C(NCCN1CCOCC1)[C@@H]1c2ccccc2C(=O)N(C2Cc3ccccc3C2)[C@H]1c1ccc(CO)cc1`, the composite z-score in [1] was 0.704; in assay [2], 0.0352; in assay [3], -0.163; in assay [4], -0.465; in assay [5], -0.168; in [6] it was 0.855. In addition, the composite z-score in assay [7] is 1.25; in [9] it was -0.768; in assay [10], -0.173. Further, the z-score in [8] is -1.39 (inactive).
As to `NC(=O)[C@H]1[C@@H]2C(=O)O[C@@H](c3ccccc3)[C@@H](c3ccccc3)N2[C@@H](c2ccc(OCCO)cc2)[C@]12C(=O)Nc1ccc(C#CCCO)cc12`, the composite z-score in assay [1] was 0.127; in assay [2] it was 0.685; in assay [3] it was -0.0524; in assay [4] it was 0.715; in assay [5], 0.874; in assay [6], 0.874. Besides, the results for the composite z-score in assay [7], in [9] and in [10] were 1.02, 0.232 and -0.275, respectively. The z-score in [8] was 1.7 (inactive).
For `NCCCCCCNC(=O)[C@@H]1C[C@@H]2C(=O)N[C@@H](CCCCN)C(=O)N2[C@@H]1c1ccc(O)cc1`, the composite z-score in assay [1] was 0.208; in assay [2], 0.301; in assay [3], -0.0313; in [4] it was 0.469; in [5] it was 0.147; in [6], 2.01. The composite z-score in assay [7] was 1.25; in assay [9] it was 0.077; in assay [10], -0.149. In assay [8], the z-score is 0.598 (inactive).
Take `CC1=C2[C@@H](CCc3ccccc3)OB(O)C[C@@H]2[C@@H]2C(=O)N(Cc3ccccc3)C(=O)[C@@H]2C1`: the composite z-score is -0.575 in assay [1]; -0.0096 in assay [2]; -0.155 in [3]; 0.0928 in assay [4]; 0.529 in [5]; 0.0808 in assay [6]. Also, the composite z-score in [7] is 1.02; in assay [9] it was 0.0584; in assay [10], -0.0618. Also, the z-score in assay [8] was -0.0949 (inactive).
Take `COCC(=C=CC[C@H](O)c1ccccc1OCCO)C[C@H](O)c1ccccn1`: the composite z-score in assay [1] was -0.109; in assay [2], -0.169; in assay [3], -0.128; in assay [4], 0.4; in assay [5], -0.548; in assay [6], -0.409. For the same compound, the composite z-score in assay [7] is 0.0876; in assay [9], 0.0547; in assay [10] it was -0.0994. The z-score in [8] is -0.996 (inactive).
Consider `O=C(O)[C@@H]1C[C@@H]2C(=O)N3CCC[C@H]3C(=O)N2[C@@H]1c1ccc(O)cc1`, for which the composite z-score is 1.18 in assay [1]; 0.607 in assay [2]; -0.0058 in assay [3]; 0.0314 in [4]; 0.0995 in assay [5]; 0.956 in assay [6]. The composite z-score in assay [7] was determined as 1; in [9] it was 0.387; in assay [10] it was 0.35. Further, the z-score in assay [8] is 7.28 (inactive).
As to `CC(C)C(CO)N1C(=O)[C@@H]2[C@H]3C(=O)OCC=C[C@H]3OC23C=CCN(c2ccc(Cl)cc2)C(=O)[C@@H]13` (stereo not given in full), the composite z-score was -0.0597 in assay [1]; -0.61 in assay [2]; -0.141 in [3]; -0.385 in [4]; -0.659 in assay [5]; -0.7 in assay [6]. Further, the composite z-score in [7] is 0.436; in [9] it was -0.243; in [10], -0.313. Further, the z-score in assay [8] was -0.459 (inactive).

The values are drawn from PubChem BioAssay.
